High-throughput results: PubChem BioAssay, National Center for Advancing Translational Sciences (NCATS)
Gal4-VP16 FLuc: counter-screen for ROR gamma inhibitors: Gal4-VP16 reporter | Potency, µM (series often up to 53.6 µM), for inactives: at the highest dose activity, negative = inhibition, hits mostly inhibitors | hit rate 3.5% among 310,000 | Drosophila S2 Gal4-VP16 UAS-luciferase, luminescence, 20 h;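 note: Gal4-VP16 expression switched on by copper sulfate through the metallothionein promoter; nearly all actives have a fitted effect of over 50% in size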
TDP1 cell noCPT: qHTS for Inhibitors of human tyrosyl-DNA phosphodiesterase 1 (TDP1): qHTS in cells in absence of CPT | DT40 Tdp1-/- hTDP1 cells, no CPT, ATP luminescence, 48 h | Potency, µM (top dose mostly 46.2 µM), for the others: at the top dose activity change, negative = growth inhibition, actives largely listed as inhibitors | hit rate 15% among 420,000; note: nearly all actives have a fitted effect of over 55% in size
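Chicken DT40 Tdp1-/- cells complemented with human TDP1, screened without camptothecin (DMSO vehicle only), 400 cells/well. Compounds pin-transferred, cells incubated at 37 °C for at least 48 hr. Growth read as ATP-dependent luminescence (CellTiter-Glo, 30 min at RT).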
TDP1 block: TDP1 (human) enzyme inhibition; recombinant TDP1, AlphaScreen DNA substrate cleavage; Potency, µM (series often up to 130 µM), inactives show at the highest dose activity change, negative = inhibition, hits mostly inhibitors; Q9NUW8; hit rate 0.28% among 350,000; note: nearly all actives have a fitted effect of over 40% in size
Target sequence (Q9NUW8 whole entry, looked up): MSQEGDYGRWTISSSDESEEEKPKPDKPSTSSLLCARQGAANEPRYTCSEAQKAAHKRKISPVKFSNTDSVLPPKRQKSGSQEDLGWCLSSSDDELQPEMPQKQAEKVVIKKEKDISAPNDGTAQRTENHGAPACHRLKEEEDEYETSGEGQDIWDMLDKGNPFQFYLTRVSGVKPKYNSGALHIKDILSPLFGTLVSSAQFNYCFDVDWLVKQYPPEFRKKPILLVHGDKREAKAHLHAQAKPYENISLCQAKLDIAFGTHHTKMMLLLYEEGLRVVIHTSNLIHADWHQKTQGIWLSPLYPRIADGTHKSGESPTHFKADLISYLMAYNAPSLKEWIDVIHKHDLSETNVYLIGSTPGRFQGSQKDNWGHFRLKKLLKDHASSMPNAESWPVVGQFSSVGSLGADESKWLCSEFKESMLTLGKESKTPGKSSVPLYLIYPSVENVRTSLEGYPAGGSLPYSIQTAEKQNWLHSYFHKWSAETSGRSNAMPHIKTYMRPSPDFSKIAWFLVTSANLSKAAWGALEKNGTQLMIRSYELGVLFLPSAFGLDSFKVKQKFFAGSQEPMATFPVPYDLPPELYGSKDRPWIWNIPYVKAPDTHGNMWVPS
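Steps: enzyme plus compound, 15 min RT; add biotin/phosphotyrosine-FITC oligonucleotide (15 nM final), react 5 min; add donor/acceptor beads (10 ug/ml final), 10 min; read AlphaScreen. Tdp1 at 1 nM final.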
RORgamma inh: ROR gamma (mouse) transcription inhibition; hit rate 5.4% among 310,000; Potency, µM (titrated, usually from 53.6 µM), for inactives: at the top dose activity change, negative = inhibition, usual class: inhibitors; Drosophila S2 Gal4-RORgamma UAS-luciferase reporter, 20 h; P51450; AID 2551; note: nearly all actives have a fitted effect of over 60% in size
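Stably transfected Drosophila Schneider cells are the test system, with ROR gamma fused to Gal4 and luciferase under UAS control; luminescence is read after 20 hr of 700 uM copper sulfate induction at ambient temperature.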
DT40 TDP1 CPT: DT40-hTDP1 cell growth loss with CPT. chicken DT40 Tdp1-/-;hTDP1 cells + 20 nM CPT, ATP luminescence, 48 h. Potency, µM (series often up to 46.2 µM), for the others: at the highest dose activity change, negative = growth inhibition, most hits filed as inhibitors. hit rate 12% among 420,000; note: nearly all actives have a fitted effect of over 55% in size
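Chicken DT40 Tdp1-/- cells stably complemented with human TDP1 were seeded at 400 cells/well in medium containing 20 nM camptothecin, exposed to pin-transferred compounds, and grown at 37 °C for at least 48 hr. Viability was read as ATP luminescence.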
* hit, by the source's call; u = inconclusive; x = no result given; ! = not confirmed by another sample; [ ] = another dose, or the depositor's remark. Sampled rows, rich in hits. Any-hit rate of the full collection: about 19%. Calls come from the whole dose curve; as a rule, active = well fitted curve in the direction sought with a large enough effect; inconclusive = small, poorly fitted or top-dose-only effect, or another doubt; inactive = no such curve, though single readings can be large; an effect the other way counts as inactive or inconclusive. % is set by controls: 0 for no effect and ±100 for the full control effect; potency is the fitted concentration of half-maximal effect.

SMILES	Gal4-VP16 FLuc	TDP1 cell noCPT	TDP1 block	RORgamma inh	DT40 TDP1 CPT
C#CCCc1ccccc1/C=[N+](/C)[O-]	x	u	3%	x	23µM*
Cc1cccc(-n2nc3c(c2NC(=O)C(C)C)CS(=O)(=O)C3)c1C	-3%	14%	x	-10%	5%
Cc1nnc(SCC(=O)N2N=C(c3ccc(Cl)cc3)CC2c2ccco2)[nH]c1=O (centres undefined)	-11%[10 µM]	u	0%	12%	15µM*
Cc1ccc(S(=O)(=O)N2[C@@H](c3ccccc3)C(C(=O)O)=CC[C@H]2c2cccc(Cl)c2)cc1	x	0%	-1%	x	-4%
COc1ccc(S(=O)(=O)Cc2ccc(C(=O)NCc3ccccc3)o2)cc1	-12%	-11%	2%	20%	-19%
COc1ccc(-c2cc(C(=O)Nc3c(C)nn(Cc4ccccc4Cl)c3C)no2)cc1	-3%	-22%	0%	-23%	-25%
O=C(CSCc1ccc(F)cc1)Nc1ccc(N2CCOCC2)cc1N1CCOCC1	x	u	5%	x	u
COc1ccc(C2(c3ccc(OC)cc3)NC(=O)N(CC(=O)Nc3cc(C)ccc3OC)C2=O)cc1	12%	u	5%	5%	18µM*
CC(=O)OCC1=C(C(=O)O)N2C(=O)[C@@H](NC(=O)Cc3ccccc3)[C@H]2SC1	x	-6%	x	x	u
CCCN1C(=O)/C(=C\C=C2/Sc3ccccc3N2CC)SC1=S	7%	x	5%	-4%	x
CCC(C)(C)n1nnnc1CN1CCc2ccccc21	u	-16%	2%	-12%	-10%
CCOc1ncccc1C(=O)Nc1cc2c(cc1Br)OCCO2	x	12µM*	-3%	x	21µM*
CCc1nnc(NC(=O)c2nc(S(=O)(=O)Cc3cccc(C)c3)ncc2Cl)s1	7.9µM*	5.2µM*!	2%	13µM*	5.8µM*
CC(C)c1c(C(=O)N(C)Cc2cccc3ncccc23)cnn1-c1nccc(-c2ccco2)n1	x	15µM*	x	x	-9%[9.04 µM]
CN(C)c1ncc2ncc(=O)n(CCc3ccccc3)c2n1	-16%	26µM*	x	-3%	21µM*
CC1=NN(c2nc3ccccc3[nH]2)C(=O)/C1=C/N(C)C	u	u	8%	5µM*	4.6µM*
CC(C)Cn1c(-c2csc3c2CCCC3)n[nH]c1=S	5µM*	u	7%	2.8µM*	-20%
CCCCC12CN3CC(C)(CN(C1)C3c1cc(Br)ccc1O)C2=O (centres undefined)	x	u	2%	x	u
C=CCn1c(CCCNC(=O)c2ccccc2OC)nc2ccccc21	1%	u	1%	-49%	u
Cc1ccc(CN2CCSc3ccc(C(=O)NCCCN4CCOCC4)cc32)cc1	-1%	u	10%	1%	21µM*
COC(=O)c1c(NC(=O)COc2ncnc3ccccc23)sc(C)c1C	0%	26µM*	5%	6%	u
O=C(CC(=O)Nc1cc(Cl)ccc1Cl)Nc1cc(Cl)ccc1Cl	-15%	18%	x	0%	-15%
COc1cc(OC)cc(-c2nc(-c3cccs3)no2)c1	-22%	-17%	4%	24%	4%
N#CC1C=Cc2ccccc2N1C(=O)c1ccccc1 (centres undefined)	4%	-9%	1%	24%	-21%
O=[N+]([O-])c1cc2c(cc1CN1CCN(CCOCCO)CC1)OCO2	-12%	-15%	x	-12%	u
Cc1cccc(C)c1NC(=O)CSc1nc(-c2ccccc2)nc2c1Cc1c(CO)cnc(C)c1O2	x	-4%	5%	x	-5%
COc1cccc(C(O)c2nc(-c3cc(F)cc(F)c3)cs2)c1 (centres undefined)	x	u	x	x	21µM*
COc1cc2c(cc1OC)C(c1ccc(F)cc1)N(c1cccc(C#N)c1)C(=O)C2 (centres undefined)	x	u	-4%	x	15µM*
